H9c2 TAG inh – triacylglycerol accumulation inhibition | H9c2 cells, Nile Red lipid (TAG) fluorescence; cells loaded with 200 µM oleic acid | inhibition, % at 12.5 µM | 0.66% of 230,000 active | AID 651582;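 active means pattern-corrected inhibition of lipid staining of at least 50% with the nuclear-stain viability signal not falling by more than 50%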
CHT allo act – allosteric activators of human choline transporter CHT; Q9GZV3; CHT-expressing cells, membrane potential dye, choline EC20; active compounds read high; LV-AA mutant CHT in HEK293 cells; B-score at 10 µM; 0.49% of 310,000 active; AID 488977;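 active means initial fluorescence not abnormally high and integrated response B-score, plate-corrected, over 3 SD above library mean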
Target sequence (Q9GZV3 whole entry, looked up): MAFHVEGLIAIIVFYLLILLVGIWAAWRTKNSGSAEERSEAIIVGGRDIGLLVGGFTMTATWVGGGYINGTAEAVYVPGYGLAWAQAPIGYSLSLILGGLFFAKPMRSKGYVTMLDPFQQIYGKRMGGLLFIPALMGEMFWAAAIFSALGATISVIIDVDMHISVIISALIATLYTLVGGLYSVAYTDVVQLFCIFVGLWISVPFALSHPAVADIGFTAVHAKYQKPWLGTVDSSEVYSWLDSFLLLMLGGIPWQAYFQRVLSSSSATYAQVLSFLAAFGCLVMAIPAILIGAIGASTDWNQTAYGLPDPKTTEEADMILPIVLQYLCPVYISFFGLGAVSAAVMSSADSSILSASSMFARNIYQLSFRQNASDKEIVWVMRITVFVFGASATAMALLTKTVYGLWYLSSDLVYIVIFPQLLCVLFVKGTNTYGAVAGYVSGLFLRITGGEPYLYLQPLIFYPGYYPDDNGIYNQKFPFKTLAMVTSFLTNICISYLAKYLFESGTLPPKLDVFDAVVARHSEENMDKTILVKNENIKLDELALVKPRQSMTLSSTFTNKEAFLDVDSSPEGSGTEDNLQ
CHT inh – inhibitors of human choline transporter CHT; Q9GZV3; B-score at 10 µM; AID 488975; CHT-expressing cells, membrane potential dye, choline response; active compounds read low; 0.86% of 310,000 active;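 active means B-score over 3 SD under the library average, and starting fluorescence ratio not unusually high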;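 further: choline stimulus applied at its EC90 after an EC20 pre-addition; B-score computed on integrated fluorescence ratio after choline addition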
MIN6 prolif – MIN6 beta-cell proliferation induction; 0.29% of 330,000 active; proliferation, % at 10 µM; MIN6 cells proliferation, ATPlite luminescence, 48 h; cells starved in 0.2% serum; 100% = growth in 10% serum; AID 2380;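 active means compounds whose signal lies at least 3.5 SD above the mean of all wells on their plate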
CHT block conf – human CHT inhibition, confirmatory screen. shares compounds with CHT inh. CHT-expressing cells, choline membrane potential dye; LV-to-AA substituted CHT, HEK293 cells. CHT activity remaining % of control (active compounds read low), % at 10 µM. 70% of 2,400 active;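 active means choline transporter activity left, mean of duplicates at 10 µM, below buffer-only control mean minus 3 SD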;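 further: depolarization triggered by choline at its EC90 following an EC20 pre-addition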
HEK293 MPD ctr – activity in parental HEK293 cells lacking CHT | shares compounds with CHT inh | membrane potential dye, choline response; active = decrease or increase beyond buffer ±3SD | membrane potential ratio readout (active if shifted either direction beyond buffer ±3SD; no single direction) at 10 µM | 4% of 2,400 active | AID 493222;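 further: parental cells lack the transporter so any hit is non-specific; ratio is peak minus trough fluorescence over baseline after EC90 choline challenge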
Of the large screens only hits and unclear results are named; the others gave an inactive call (follow-up assays come after a bar, where shown). This is a sample that favours compounds with a hit; in the whole collection about 1.7% have one here.

Cc1ccc(C(=O)Nc2ccc(Cl)cn2)cc1S(=O)(=O)N1CCOCC1	none
COc1ccc(OC)c(S(=O)(=O)N2CCC(C(=O)N3CCc4ccccc4C3)CC2)c1	none | CHT block conf inactive | HEK293 MPD ctr inactive
COc1cccc2sc(NN)nc12	none
COc1ccc(C2=NN(c3nc(C(=O)O)cs3)C(O)(C(F)(F)F)C2)c(OC)c1 (centres undefined)	CHT inh -8.93 | CHT block conf 41.9% | HEK293 MPD ctr inactive
Cc1ccc(C(=O)N/C(=C/c2ccco2)C(=O)Nc2cccc(C)c2)cc1	CHT inh -5.7 (no result: H9c2 TAG inh) | CHT block conf 62% | HEK293 MPD ctr inactive
COc1ccc(C2=Nn3c(nnc3C3CCCCC3)SC2)cc1OC	CHT inh -6.8 (no result: H9c2 TAG inh) | CHT block conf 52% | HEK293 MPD ctr inactive
COc1ccc(S(=O)(=O)N2CCC(C(=O)NN3CCCCC3)CC2)cc1OC	none (no result: CHT allo act, CHT inh)
CCCCNC(=S)Nc1ccc([N+](=O)[O-])cc1	CHT inh -9.2 | CHT block conf 35% | HEK293 MPD ctr inactive
COc1ccc(CN(C(=O)c2ccco2)c2ccccc2)cc1	CHT inh -5 | CHT block conf inactive | HEK293 MPD ctr inactive
Cc1cc(C)nc(SCc2cc(=O)c(OC(=O)c3cc([N+](=O)[O-])ccc3Cl)co2)n1	CHT inh -7.36 (no result: H9c2 TAG inh) | CHT block conf 28.2% | HEK293 MPD ctr inactive
O=C(NC1CCCCC1)C(c1cccnc1)N(CCc1ccccc1)C(=O)Cc1cccs1 (centres undefined)	none (no result: H9c2 TAG inh)
CN(C)c1ccc(NC(=O)CN2CCN(S(=O)(=O)c3cc(Cl)ccc3Cl)CC2)cc1	none
COc1ccc(F)c(CN2CCC(n3nccc3NC(=O)C3CCOC3)CC2)c1 (centres undefined)	none
Cc1[nH]c2ccc(Cl)cc2c(=O)c1CN1CCCC1	none
Cc1ccc(NC(=O)CSC2=NCCN2)cc1	none
COc1ccc(CCNc2nc(-c3ccncc3)cs2)cc1OC	none
Cc1cccc(N2CCN(C(=O)c3ccc(NS(=O)(=O)c4ccc5[nH]c(=O)[nH]c5c4)cc3)CC2)c1C	CHT inh -5.1 | CHT block conf inactive | HEK293 MPD ctr inactive
O=C(Nc1ccc(S(=O)(=O)Nc2cnc3ccccc3n2)cc1)c1cc(F)c(F)cc1Cl	CHT inh -6.6 (no result: H9c2 TAG inh) | CHT block conf 27% | HEK293 MPD ctr inactive
CCC(C)(C)n1nnnc1C(c1ccc(O)c(OC)c1)N1CCc2ccccc2C1 (centres undefined)	none (no result: H9c2 TAG inh)
O=C1NC(Cc2ccc(O)cc2)c2nc3ccc(Cl)cc3c(=O)n2-c2ccc(Cl)cc21 (centres undefined)	none (no result: H9c2 TAG inh, CHT allo act, CHT inh)
COc1ccccc1NC1=Nc2cccc3cccc1c23	none
CCOCCn1c(CN2CCN(c3cccc(Cl)c3)CC2)nc2c1c(=O)n(C)c(=O)n2C	none
CCn1ncc(Br)c1C(=O)NC(C)c1ccccc1 (centres undefined)	CHT inh -5.8 | CHT block conf inactive | HEK293 MPD ctr inactive
CC1CCN(S(=O)(=O)c2ccc3c(c2)c(=O)c(C(=O)N2CCOCC2)cn3C)CC1	none (no result: H9c2 TAG inh)
O=C(CSc1nc2ccccc2[nH]1)c1ccc2c(c1)OCO2	CHT inh -6.1 | CHT block conf 36% | HEK293 MPD ctr inactive
COc1cccc(C2=NOC(C(=O)Nc3cccnc3Cl)C2)c1OC (centres undefined)	CHT inh -11 | CHT block conf inactive | HEK293 MPD ctr inactive
COc1cc(OC)cc(-c2noc([C@@H]3O[C@H](CO)[C@@H](O)[C@H]3O)n2)c1	none (no result: CHT allo act, CHT inh, MIN6 prolif)
O=[N+]([O-])c1c(Nc2cccc(O)c2)cc(Cl)c2nonc12	CHT inh -7.4 (no result: H9c2 TAG inh) | CHT block conf 28% | HEK293 MPD ctr inactive
CCOCCn1c(CN2CCN(c3ccc(F)cc3)CC2)nc2c1c(=O)n(C)c(=O)n2C	CHT inh -17 (no result: H9c2 TAG inh) | CHT block conf 10% | HEK293 MPD ctr inactive
CCn1cc(C(=O)NCCCN2CCCC(C)C2)c(=O)c2cc(S(=O)(=O)N3CCc4ccccc4C3)ccc21 (centres undefined)	CHT inh -15.7 | CHT block conf 20.3% | HEK293 MPD ctr 3.61
O=C(NC(=S)N1CCCCC1CO)c1cc(Br)ccc1Cl (centres undefined)	none (no result: CHT allo act, CHT inh)
O=C(Nc1ccc(S(=O)(=O)Nc2cnc3ccccc3n2)cc1)c1ccc(Cl)cc1Cl	CHT inh -13 | CHT block conf -9.5% | HEK293 MPD ctr inactive
O=C(Nc1ccc(S(=O)(=O)NC2=NCCCCC2)cc1)C1COc2ccccc2O1 (centres undefined)	CHT inh -5.11 | CHT block conf 40.0% | HEK293 MPD ctr inactive
COc1ccc(CNC(=O)COC(=O)CC2CCCC2)cc1	CHT inh -5.4 | CHT block conf inactive | HEK293 MPD ctr inactive
CC(NC(=O)c1ccc2nc(Cc3cccc(Cl)c3)oc2c1)c1ccncn1 (centres undefined)	none (no result: CHT allo act, CHT inh, MIN6 prolif)
O=C(Nc1ccc(S(=O)(=O)Nc2cnc3ccccc3n2)cc1)c1ccc(Cl)c([N+](=O)[O-])c1	CHT inh -6.1 | CHT block conf 60% | HEK293 MPD ctr inactive
CCOC(=O)c1sc(NC(=O)CCN2C(=O)c3cccc([N+](=O)[O-])c3C2=O)c(C(=O)OCC)c1C	CHT inh -7.4 (no result: H9c2 TAG inh) | CHT block conf 56% | HEK293 MPD ctr inactive
O=C(O)c1ccc(NC2=C(Cl)C(=O)c3ccccc3C2=O)cc1	CHT inh -10 | CHT block conf 32% | HEK293 MPD ctr inactive
O=C1CCCN1CCCN1CC(C(=O)N(CCO)Cc2ccccc2)CCC1=O (centres undefined)	none
Cc1ccc2nsnc2c1S(=O)(=O)N1CCN(CCc2ccccc2)CC1	CHT inh -11 | CHT block conf 41% | HEK293 MPD ctr inactive
COCCN(C(=O)CSc1nnc(-c2ccc(C)c(C)c2)o1)c1c(N)n(CC(C)C)c(=O)[nH]c1=O	CHT inh -6.3 | CHT block conf 19% | HEK293 MPD ctr inactive
N#CCCn1cc(/C=C2\NC(=S)N(c3ccccc3)C2=O)c(-c2ccc(F)cc2)n1	CHT inh -6.8 | CHT block conf 60% | HEK293 MPD ctr inactive
CSCCNC(=O)C1(C)CCN1C(=O)c1cc(C)n(C)n1 (centres undefined)	none (no result: CHT allo act, CHT inh, MIN6 prolif)
O=C(Cc1ccccc1Cl)N/N=C/c1cccnc1	none
COc1cc(NS(=O)(=O)c2ccc(NC(=O)c3ccc(S(=O)(=O)N4CCCC4)cc3)cc2)ncn1	none (no result: H9c2 TAG inh)
O=S(=O)(c1ccc(F)c(F)c1)N1CCN(CCc2ccccc2)CC1	CHT inh -6.8 (no result: H9c2 TAG inh) | CHT block conf 54% | HEK293 MPD ctr inactive
CN(C)CCCN(C(=O)CCc1ccccc1)c1nc2ccc(F)cc2s1	none (no result: H9c2 TAG inh)
CC(=O)c1ccc(OCC(=O)N(C2CCCCC2)C2CCS(=O)(=O)C2)cc1 (centres undefined)	none
COc1ccc(CN(Cc2ccc(C(=O)O)cc2)C(=S)Nc2cccc(C)c2)cc1OC	none
O=S(=O)(c1ccccc1F)N1CCN(CCc2ccccc2)CC1	CHT inh -6.8 (no result: H9c2 TAG inh) | CHT block conf 48% | HEK293 MPD ctr inactive
COc1ccc(OCC(=O)OCC(=O)NC2CCCCC2C)cc1 (centres undefined)	none (no result: CHT allo act, CHT inh)

Screens (PubChem BioAssay)
